# Measurements: the supplement of paper PMC10849652
# The full data set covers some 8,800 targets. This sample favours those with a hit. About 0.5% of all pairs of compound and target were hits. Unmarked numbers belong to inactive results.
# Compound: CC(C)C1=C2N=C(C=C(N2N=C1)NCC3=CC=CC=C3)NCCCCCCN
# Experiment: log2 fold change, soluble protein after heating vs DMSO (PISA); higher = thermal stabilisation; K562 lysate, 10 uM; active = over 0.2 and 3.5 SD of the protein, either way, in both replicates (recomputed)
# Procedure, shortened: (§1)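 Log-two fold change in thermal stability relative to solvent controls is reported from duplicates. For each sample, crude K562 extract from dounce-homogenised pellets in PBS pH 7.4 with 1 mM MgCl2, at 1 mg/mL protein, was treated with 10 μM compound for 30 min. Aliquots heated for 3 min across 48°C-58°C were pooled, brought to 0.5% NP-40 at 4°C and cleared at 21,000xg for 90 min. The supernatant was quantified by TMTpro 16plex LC-MS/MS with channel sums equalised.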
# Sequence of UniProt P40818 (P40818 whole entry, looked up): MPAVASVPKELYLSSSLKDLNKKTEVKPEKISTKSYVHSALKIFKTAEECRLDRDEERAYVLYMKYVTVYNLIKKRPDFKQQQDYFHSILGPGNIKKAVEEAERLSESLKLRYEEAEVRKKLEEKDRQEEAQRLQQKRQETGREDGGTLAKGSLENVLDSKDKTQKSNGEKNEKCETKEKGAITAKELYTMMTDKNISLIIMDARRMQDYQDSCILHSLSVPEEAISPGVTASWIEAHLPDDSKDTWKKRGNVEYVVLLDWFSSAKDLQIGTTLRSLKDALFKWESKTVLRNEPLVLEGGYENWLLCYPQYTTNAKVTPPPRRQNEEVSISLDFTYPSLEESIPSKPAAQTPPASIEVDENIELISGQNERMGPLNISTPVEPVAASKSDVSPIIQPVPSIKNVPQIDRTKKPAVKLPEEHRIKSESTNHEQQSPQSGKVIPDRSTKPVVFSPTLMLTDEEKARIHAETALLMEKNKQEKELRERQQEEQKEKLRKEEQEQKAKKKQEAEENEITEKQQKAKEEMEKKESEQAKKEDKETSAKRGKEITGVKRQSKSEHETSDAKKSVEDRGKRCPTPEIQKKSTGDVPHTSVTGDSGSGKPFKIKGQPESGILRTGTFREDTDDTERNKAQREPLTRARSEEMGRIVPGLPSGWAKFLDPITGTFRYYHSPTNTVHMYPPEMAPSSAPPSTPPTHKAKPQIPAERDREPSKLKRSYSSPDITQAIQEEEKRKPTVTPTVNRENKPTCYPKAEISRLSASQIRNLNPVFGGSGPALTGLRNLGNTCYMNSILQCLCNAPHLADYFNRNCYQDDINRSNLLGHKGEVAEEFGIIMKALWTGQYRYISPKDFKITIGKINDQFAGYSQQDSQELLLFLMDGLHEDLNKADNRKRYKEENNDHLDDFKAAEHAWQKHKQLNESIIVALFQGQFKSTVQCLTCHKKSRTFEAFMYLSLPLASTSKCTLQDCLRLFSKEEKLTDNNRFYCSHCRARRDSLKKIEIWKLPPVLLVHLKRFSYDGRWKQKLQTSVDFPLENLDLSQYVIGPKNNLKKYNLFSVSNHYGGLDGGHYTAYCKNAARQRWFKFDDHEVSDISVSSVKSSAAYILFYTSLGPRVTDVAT
# Sequence of UniProt Q93008 (Q93008 whole entry, looked up): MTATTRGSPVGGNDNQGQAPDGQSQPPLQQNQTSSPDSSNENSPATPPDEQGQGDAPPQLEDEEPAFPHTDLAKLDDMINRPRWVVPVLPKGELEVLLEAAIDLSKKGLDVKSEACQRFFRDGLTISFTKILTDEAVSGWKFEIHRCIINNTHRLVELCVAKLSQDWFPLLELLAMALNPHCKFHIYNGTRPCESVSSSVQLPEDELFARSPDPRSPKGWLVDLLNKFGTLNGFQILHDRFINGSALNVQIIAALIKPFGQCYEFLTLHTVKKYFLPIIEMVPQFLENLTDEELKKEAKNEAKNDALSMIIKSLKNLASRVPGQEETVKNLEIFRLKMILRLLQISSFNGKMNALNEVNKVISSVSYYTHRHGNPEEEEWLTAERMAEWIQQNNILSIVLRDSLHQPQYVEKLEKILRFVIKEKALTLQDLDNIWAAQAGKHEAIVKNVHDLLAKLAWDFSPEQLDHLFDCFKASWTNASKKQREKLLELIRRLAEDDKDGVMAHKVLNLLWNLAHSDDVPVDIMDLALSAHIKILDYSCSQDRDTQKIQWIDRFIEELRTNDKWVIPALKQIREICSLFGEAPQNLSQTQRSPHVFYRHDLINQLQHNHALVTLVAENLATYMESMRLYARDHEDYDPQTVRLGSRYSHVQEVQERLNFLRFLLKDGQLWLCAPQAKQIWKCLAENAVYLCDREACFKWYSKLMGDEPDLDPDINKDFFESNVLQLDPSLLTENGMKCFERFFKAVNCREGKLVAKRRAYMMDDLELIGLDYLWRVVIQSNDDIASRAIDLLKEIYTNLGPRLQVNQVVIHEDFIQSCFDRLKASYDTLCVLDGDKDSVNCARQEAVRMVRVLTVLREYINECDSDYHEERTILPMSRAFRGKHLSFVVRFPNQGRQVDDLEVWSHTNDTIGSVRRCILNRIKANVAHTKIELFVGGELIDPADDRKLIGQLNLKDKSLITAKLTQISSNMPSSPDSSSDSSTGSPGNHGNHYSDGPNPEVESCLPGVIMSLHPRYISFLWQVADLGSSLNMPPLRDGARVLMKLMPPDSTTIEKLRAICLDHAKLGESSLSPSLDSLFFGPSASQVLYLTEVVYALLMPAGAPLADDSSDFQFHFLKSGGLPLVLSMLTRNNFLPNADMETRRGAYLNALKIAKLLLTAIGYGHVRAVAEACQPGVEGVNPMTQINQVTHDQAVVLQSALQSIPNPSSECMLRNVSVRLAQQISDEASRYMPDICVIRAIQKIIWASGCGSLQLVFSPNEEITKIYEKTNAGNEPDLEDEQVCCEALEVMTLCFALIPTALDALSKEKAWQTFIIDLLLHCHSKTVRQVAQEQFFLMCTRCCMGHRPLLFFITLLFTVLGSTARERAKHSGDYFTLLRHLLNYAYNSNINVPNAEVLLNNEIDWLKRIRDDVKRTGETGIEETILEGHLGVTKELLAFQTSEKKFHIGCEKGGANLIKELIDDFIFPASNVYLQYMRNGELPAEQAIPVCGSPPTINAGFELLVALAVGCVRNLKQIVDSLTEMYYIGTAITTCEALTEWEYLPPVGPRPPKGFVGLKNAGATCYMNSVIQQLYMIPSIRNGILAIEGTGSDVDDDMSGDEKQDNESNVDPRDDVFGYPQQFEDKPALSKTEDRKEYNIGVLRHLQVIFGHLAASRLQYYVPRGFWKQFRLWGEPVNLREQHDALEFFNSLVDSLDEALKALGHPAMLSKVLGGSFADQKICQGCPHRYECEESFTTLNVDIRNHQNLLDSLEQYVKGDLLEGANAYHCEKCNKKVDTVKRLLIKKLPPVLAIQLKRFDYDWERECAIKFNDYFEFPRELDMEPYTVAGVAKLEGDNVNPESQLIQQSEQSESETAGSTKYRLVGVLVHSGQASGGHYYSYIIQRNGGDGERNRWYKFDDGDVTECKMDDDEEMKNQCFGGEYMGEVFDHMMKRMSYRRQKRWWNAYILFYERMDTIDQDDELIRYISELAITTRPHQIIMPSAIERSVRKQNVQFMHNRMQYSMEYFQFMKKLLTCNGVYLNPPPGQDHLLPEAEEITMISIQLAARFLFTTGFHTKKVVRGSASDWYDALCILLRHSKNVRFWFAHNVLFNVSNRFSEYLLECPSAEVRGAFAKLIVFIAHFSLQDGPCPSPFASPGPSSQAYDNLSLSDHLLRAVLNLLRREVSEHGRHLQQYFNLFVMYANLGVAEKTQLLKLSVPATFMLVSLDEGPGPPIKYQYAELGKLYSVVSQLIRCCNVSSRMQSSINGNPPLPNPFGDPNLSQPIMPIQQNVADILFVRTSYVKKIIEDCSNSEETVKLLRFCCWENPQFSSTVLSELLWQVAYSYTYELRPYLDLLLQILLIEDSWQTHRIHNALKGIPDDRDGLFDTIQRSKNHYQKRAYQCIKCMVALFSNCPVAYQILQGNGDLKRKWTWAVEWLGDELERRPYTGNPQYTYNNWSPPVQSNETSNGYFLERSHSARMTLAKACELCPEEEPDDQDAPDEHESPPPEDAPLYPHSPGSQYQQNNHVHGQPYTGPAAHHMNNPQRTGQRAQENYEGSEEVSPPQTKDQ
# Sequence of UniProt P22695 (P22695 whole entry, looked up): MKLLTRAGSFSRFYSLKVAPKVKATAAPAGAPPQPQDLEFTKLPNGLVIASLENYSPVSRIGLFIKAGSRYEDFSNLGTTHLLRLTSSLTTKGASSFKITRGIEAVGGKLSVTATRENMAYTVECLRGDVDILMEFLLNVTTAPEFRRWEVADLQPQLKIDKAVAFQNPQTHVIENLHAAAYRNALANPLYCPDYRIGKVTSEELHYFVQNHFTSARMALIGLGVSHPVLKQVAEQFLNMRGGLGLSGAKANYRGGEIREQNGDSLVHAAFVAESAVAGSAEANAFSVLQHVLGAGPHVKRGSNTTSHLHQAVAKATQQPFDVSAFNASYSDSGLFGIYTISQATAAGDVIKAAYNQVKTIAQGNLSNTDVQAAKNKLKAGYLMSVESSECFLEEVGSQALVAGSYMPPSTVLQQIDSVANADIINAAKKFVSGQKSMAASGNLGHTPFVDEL
# Sequence of UniProt Q9NWK9 (Q9NWK9 whole entry, looked up): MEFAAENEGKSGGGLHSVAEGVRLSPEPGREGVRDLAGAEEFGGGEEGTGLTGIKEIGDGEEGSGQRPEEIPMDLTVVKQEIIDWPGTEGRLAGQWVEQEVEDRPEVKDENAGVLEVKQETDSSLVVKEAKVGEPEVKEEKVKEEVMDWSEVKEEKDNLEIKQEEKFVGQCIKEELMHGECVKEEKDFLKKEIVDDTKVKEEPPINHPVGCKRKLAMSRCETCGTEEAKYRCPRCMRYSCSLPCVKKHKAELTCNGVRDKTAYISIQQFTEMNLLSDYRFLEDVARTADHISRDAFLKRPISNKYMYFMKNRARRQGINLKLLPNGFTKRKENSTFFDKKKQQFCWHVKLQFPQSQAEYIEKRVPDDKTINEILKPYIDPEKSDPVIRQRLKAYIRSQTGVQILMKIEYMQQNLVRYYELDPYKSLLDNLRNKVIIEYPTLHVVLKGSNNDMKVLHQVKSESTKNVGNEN
# Sequence of UniProt Q86U90 (Q86U90 whole entry, looked up): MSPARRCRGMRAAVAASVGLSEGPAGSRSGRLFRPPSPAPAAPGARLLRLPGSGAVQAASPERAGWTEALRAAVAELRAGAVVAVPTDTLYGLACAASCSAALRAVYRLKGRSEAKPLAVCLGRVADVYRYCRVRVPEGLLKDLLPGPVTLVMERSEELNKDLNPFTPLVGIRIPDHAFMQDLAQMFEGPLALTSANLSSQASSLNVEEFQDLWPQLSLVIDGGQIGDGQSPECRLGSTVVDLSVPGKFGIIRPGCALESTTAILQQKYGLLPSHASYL
row,Target,log2 fold change
1,WDR3 (UniProt Q9UNX4),-0.033
2,USP8 (UniProt P40818),0.015
3,ZFPM1 (UniProt Q8IX07),0.02
4,VRK2 (UniProt Q86Y07),-0.037
5,WDR91 (UniProt A4D1P6),-0.026
6,WDR20 isoform 7 (UniProt Q8TBZ3),-0.019
7,YRDC (UniProt Q86U90),0.027
8,UQCRC2 (UniProt P22695),-0.005

# Compound: CC1=C(C(CC(=O)N1)C2=CC=C(C=C2)C(F)(F)F)C(=O)NC3=C(C=C4C(=C3)C=NN4)F
# Experiment: as above
# Procedure, shortened: as §1
row,Target,log2 fold change
1,USP9X (UniProt Q93008),-0.008
2,ZMYM1 (UniProt Q5SVZ6),-0.049
3,ZNF598 isoform 3 (UniProt Q86UK7),0.019
4,VAV1 (UniProt P15498),-0.004
5,WDR7 (UniProt Q9Y4E6),-0.005
6,VPS11 (UniProt Q9H270),0.003
7,ZNF318 (UniProt Q5VUA4),0.023
8,VAC14 (UniProt Q08AM6),-0.008
9,VPS41 (UniProt P49754),0.024
10,ZNHIT6 (UniProt Q9NWK9),0.036
11,ZZEF1 (UniProt O43149),-0.005
12,VPS16 (UniProt Q9H269),-0.015
13,ZHX1 (UniProt Q9UKY1),0.109
14,ZC3H13 (UniProt Q5T200),-0.101
15,VRK1 (UniProt Q99986),-0.013
